# Test results published in PubChem BioAssay (Tox21).
# Inconclusive results are not listed. Where a call stands in place of a potency, no number is given. Active and inactive are the calls of the source. Unless noted, the call rests on the fitted dose curve; in most records, active means well fitted curve in the direction sought with a large enough effect in the repeat runs; inconclusive means weak or mixed curves; inactive means no such curve, though single readings can be large; an effect the other way counts as inactive or inconclusive.
# What was measured:
# [1] = qHTS assay for identifying genotoxic compounds that show differential cytotoxicity against isogenic chicken DT40 cell lines with known DNA damage response pathways - Rev3 mutant cell line (AID 743014); further: nearly all actives have a fitted effect of over 55% in size; further: potency means the concentration at half of the fitted maximal effect
# [2] = qHTS assay to identify small molecule antagonists of the androgen receptor (AR) signaling pathway using the MDA cell line - cell viability counter screen (AID 743041; further: nearly all actives have a fitted effect of over 45% in size; further: potency means the concentration at half of the fitted maximal effect)
# How it was run: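 qHTS viability read-out; MDA-kb2 AR-luc; R1881-stimulated; 16 h exposure at 37C, 0% CO2; CellTiter-Fluor, 30 min; fluorescence intensity.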
# [3] = target: Androgen receptor (Homo sapiens) (UniProt P10275); assay: qHTS assay to identify small molecule antagonists of the androgen receptor (AR) signaling pathway using the MDA cell line (AID 743042; further: nearly all actives have a fitted effect of over 55% in size; further: potency means the concentration at half of the fitted maximal effect)
# How it was run: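 MDA-kb2 cells (human breast carcinoma, stably carrying an MMTV-luciferase reporter responsive to AR and GR) were plated at 3,000 cells/well and preincubated 5 hr at 37C, then given compound plus R1881 agonist for 16 h. ONE-Glo luminescence was read.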
# [4] = qHTS assay for identifying genotoxic compounds that show differential cytotoxicity against isogenic chicken DT40 cell lines with known DNA damage response pathways - wild type cell line (AID 743012); further: nearly all actives have a fitted effect of over 60% in size; further: potency means the concentration at half of the fitted maximal effect
# How it was run: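 300 wt DT40 cells/well; cpd (DMSO) pintool-transferred after ~0.5 h at 37 C/5% CO2; 40 h incubation; CellTiter-Glo added, 30 min RT; luminescence read.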
# [5] = qHTS assay for identifying genotoxic compounds that show differential cytotoxicity against isogenic chicken DT40 cell lines with known DNA damage response pathways - Rad54/Ku70 mutant cell line (AID 743015); further: nearly all actives have a fitted effect of over 60% in size; further: potency means the concentration at half of the fitted maximal effect
# [6] = qHTS assay to identify small molecule antagonists of the androgen receptor (AR) signaling pathway - cell viability counter screen (AID 743033; further: nearly all actives have a fitted effect of over 45% in size)
# [7] = qHTS assay to identify small molecule antagonists of the glucocorticoid receptor (GR) signaling pathway - cell viability counter screen (AID 720693); further: nearly all actives have a fitted effect of over 55% in size
# [8] = target: Androgen receptor (Homo sapiens) (UniProt P10275); assay: qHTS assay to identify small molecule antagonists of the androgen receptor (AR) signaling pathway (AID 743035; active means well fitted inhibition curve with a large enough effect in the signal ratio in the repeat runs, not every such curve was filed as active; the % refers to the signal ratio; further: potency means the concentration at half of the fitted maximal effect)
# How it was run: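 In this cell-based reporter screen, compounds were tested in concentration series against R1881-activated HEK293 cells expressing beta-lactamase under UAS control; after 16 h at 37C, FRET substrate was added and fluorescence read 2 h later.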
# [9] = target: Androgen receptor (Homo sapiens) (UniProt P10275); assay: qHTS assay to identify small molecule agonists of the androgen receptor (AR) signaling pathway using the MDA cell line (AID 743040; further: nearly all actives have a fitted effect of over 20% in size)
# How it was run: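 Agonist activity is measured as luciferase luminescence in human MDA-kb2 cells whose MMTV reporter responds to both AR and GR. Compounds in DMSO incubate 16 h at 37C, 0% CO2, and ONE-Glo is read after 30 min.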
# [10] = target: Androgen receptor (Homo sapiens) (UniProt P10275); assay: qHTS assay to identify small molecule agonists of the androgen receptor (AR) signaling pathway (AID 743036; active means well fitted activation curve with a large enough effect in the signal ratio in the repeat runs, with a control signal flat, not every such curve was filed as active; the % refers to the signal ratio)
# How it was run: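 AR-UAS-bla HEK293 cells, plated 4 h before dosing, were treated with compound for 16 h at 37C. beta-Lactamase reporter read after 2 h with LiveBLAzer B/G FRET substrate at room temperature.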
# Chain of Androgen receptor (Homo sapiens) (P10275 whole entry, looked up): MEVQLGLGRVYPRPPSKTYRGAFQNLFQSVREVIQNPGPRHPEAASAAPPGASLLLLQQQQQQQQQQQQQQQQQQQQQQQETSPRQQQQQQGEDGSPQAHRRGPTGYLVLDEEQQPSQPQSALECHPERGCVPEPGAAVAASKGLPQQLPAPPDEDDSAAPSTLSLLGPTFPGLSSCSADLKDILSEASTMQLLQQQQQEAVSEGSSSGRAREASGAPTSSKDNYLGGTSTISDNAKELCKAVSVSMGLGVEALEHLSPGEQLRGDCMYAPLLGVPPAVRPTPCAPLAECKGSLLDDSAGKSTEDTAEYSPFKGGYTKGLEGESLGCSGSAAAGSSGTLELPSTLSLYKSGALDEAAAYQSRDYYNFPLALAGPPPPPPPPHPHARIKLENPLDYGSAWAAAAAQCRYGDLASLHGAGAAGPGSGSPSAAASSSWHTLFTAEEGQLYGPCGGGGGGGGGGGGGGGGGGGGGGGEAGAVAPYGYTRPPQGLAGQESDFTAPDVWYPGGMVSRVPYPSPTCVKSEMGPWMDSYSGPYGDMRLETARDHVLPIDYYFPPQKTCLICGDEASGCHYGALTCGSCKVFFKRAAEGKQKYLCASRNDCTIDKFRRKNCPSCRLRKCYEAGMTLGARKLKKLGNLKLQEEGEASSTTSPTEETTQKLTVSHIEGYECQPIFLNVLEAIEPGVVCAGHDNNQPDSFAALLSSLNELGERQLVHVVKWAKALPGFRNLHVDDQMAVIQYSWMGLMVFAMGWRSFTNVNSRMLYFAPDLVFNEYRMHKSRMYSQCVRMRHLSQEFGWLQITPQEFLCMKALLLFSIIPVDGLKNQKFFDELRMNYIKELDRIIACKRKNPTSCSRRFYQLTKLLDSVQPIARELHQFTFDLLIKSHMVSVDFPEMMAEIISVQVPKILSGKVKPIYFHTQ
compound,measurement,setting,value
O=C(CCc1ccc(O)cc1)c1c(O)cc(O)cc1O,Potency,[1],62.5 µM (active)
same,Potency,[2],inactive
same,Potency,[3],inactive
CCCCN1CCCC1C(=O)Nc1c(C)cc(C)cc1C (stereo unspecified),Potency,[4],16.8 µM (active)
same,Potency,[1],23.7 µM (active)
same,Potency,[5],29.8 µM (active)
same,Potency,[6],inactive
same,Potency,[2],inactive
C[C@H]1c2cccc(O)c2C(O)=C2C(=O)[C@]3(O)C(O)=C(C(N)=O)C(=O)[C@@H](N(C)C)[C@@H]3[C@@H](O)[C@@H]21,Potency,[7],inactive
same,Potency,[6],inactive
same,Potency,[8],inactive
same,outcome,[9],inactive
same,Potency,[2],inactive
same,Potency,[3],inactive
CC1=Nc2ccc3ccccc3c2C1(C)C,Potency,[7],inactive
same,outcome,[10],inactive
same,outcome,[9],inactive
same,Potency,[3],inactive
C[C@@H]1CC(=O)NN=C1c1ccc(NN=C(C#N)C#N)cc1,Potency,[4],18.8 µM (active)
same,Potency,[1],18.8 µM (active)
same,Potency,[5],21.1 µM (active)
same,outcome,[9],inactive
same,Potency,[2],29.8 µM (active)
Cc1cc(O)ccc1O,Potency,[4],inactive
same,Potency,[1],inactive
same,Potency,[5],inactive
same,Potency,[6],inactive
CCOC(=O)c1ccccc1C(=C1C=C(Br)C(=O)C(Br)=C1)c1cc(Br)c(O)c(Br)c1,Potency,[4],inactive
same,Potency,[1],inactive
same,Potency,[6],inactive
O=C=Nc1cccc(C(F)(F)F)c1,Potency,[7],inactive
same,Potency,[8],48.6 µM (active)
same,outcome,[10],inactive
same,outcome,[9],inactive
same,Potency,[2],inactive
same,Potency,[3],inactive
CCOC(=O)/C=C/C(=O)OCC,Potency,[4],inactive
same,Potency,[1],inactive
same,Potency,[5],inactive
same,Potency,[6],inactive
same,Potency,[2],inactive
CC1(CN2CCC(n3c(=O)[nH]c4ccccc43)CC2)OCc2ccccc2-n2cccc21 (stereo unspecified),Potency,[4],21.1 µM (active)
same,Potency,[1],29.8 µM (active)
same,Potency,[5],21.1 µM (active)
same,Potency,[6],inactive
Cc1ccc(Cl)c(Nc2ccccc2C(=O)O)c1Cl,Potency,[5],inactive
same,Potency,[6],inactive
same,Potency,[2],inactive
CCCCCCCCC(CCCCCC)C(=O)O (stereo unspecified),Potency,[4],inactive
same,Potency,[5],inactive
same,Potency,[6],inactive
same,Potency,[2],inactive
O=C1c2ccccc2C(=O)C1(O)O,Potency,[1],24.5 µM (active)
same,Potency,[5],27.4 µM (active)
same,Potency,[2],inactive
O=[N+]([O-])c1cc(C2CCCCC2)c(O)c([N+](=O)[O-])c1,Potency,[4],17.2 µM (active)
same,Potency,[1],21.6 µM (active)
same,Potency,[5],19.3 µM (active)
same,Potency,[8],5.48 µM (active)
same,outcome,[9],inactive
same,Potency,[3],12.2 µM (active)
